Data on 53 compounds can be found in PubChem BioAssay AID651719 (The Scripps Research Institute Molecular Screening Center, 2012).

The whole screen tested about 360,000 compounds, of which about 1,600 (0.44%) were called active. The sample as a whole holds a higher share of actives than the screen did. Unmarked numbers belong to inactive results.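 How the source made its calls: active means inhibition above the screen-wide average plus 3 SD (cut at about 13% in these data); inactive means the rest.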

The target in this experiment is Galanin receptor type 3 (Homo sapiens) (UniProt O60755). Nature of the experiment: GalR3 antagonists in HEK293 cells, primary screen, cell-based, fluorescence readout (AID 651719).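 Further: forskolin and galanin both at EC90 stimulate the cells; cAMP rise reported by CNG channel membrane potential dye signal; 0% = forskolin plus galanin with DMSO and 100% = forskolin alone.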 The note with it: HEK293 GalR3-CNG cAMP membrane potential fluorescence; at 3 µM; stronger effect = higher value; galR3 body fused to GalR1 C-terminus.
Sequence of Galanin receptor type 3 (Homo sapiens) (O60755 1-299 limits assumed): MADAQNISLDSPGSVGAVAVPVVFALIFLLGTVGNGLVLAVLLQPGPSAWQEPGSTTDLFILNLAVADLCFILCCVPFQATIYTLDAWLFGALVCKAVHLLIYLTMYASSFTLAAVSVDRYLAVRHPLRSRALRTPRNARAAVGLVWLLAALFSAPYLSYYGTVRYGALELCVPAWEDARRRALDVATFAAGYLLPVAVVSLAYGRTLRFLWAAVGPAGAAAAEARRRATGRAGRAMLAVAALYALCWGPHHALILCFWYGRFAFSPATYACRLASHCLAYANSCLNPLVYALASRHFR
As a reminder, the inhibition is the relative decrease from the control value, in per cent. As to `COC(=O)[C@H](CC(C)C)NS(=O)(=O)c1c(F)cccc1F`, the inhibition is -4.91%.
The result for `O=C(NNC(=O)c1ccc(-n2cncn2)c([N+](=O)[O-])c1)c1ccccc1` reads -6.89%.
Consider `CCCCOCC1CN(CCCC)S(=O)(=O)c2c(Oc3ccc(F)cc3)cccc2O1` (stereo not drawn), for which the inhibition is 2.7%.
Consider `Cc1cc(NCCc2c[nH]c3ccccc23)ccc1Oc1cccnc1`, for which the inhibition is -8.42%.
On to `COC(=O)Cc1nnn2c1[C@H](C)[C@@H](OC)c1cc(Br)ccc1-2`, for which the inhibition is -5.13%.
Turning to `COC(=O)c1nc(NC(=O)c2ccc(C(C)(C)C)cc2)n[nH]1`, the inhibition is -1.62%.
With `O=S1(=O)c2ccc(Br)cc2-n2nncc2CN1Cc1cccc(Cl)c1`, the inhibition was -7.46%.
The result for `Cc1cc(C(=O)OCC(=O)N2c3ccccc3NC(=O)C2(C)C)c(C)n1-c1ccccc1` reads -4.87%; that for `Cc1ccccc1C(=O)N[C@H](C(=O)N1CCC[C@H]1C(=O)NCc1ccccc1)C(C)C`, -4.85%; that for `C[C@H]1CN([C@@H](C)CO)C(=O)CCCn2nncc2CO[C@@H]1CN(C)C(=O)Nc1ccc(N2CCN(C)CC2)cc1`, -5.34%.
The result for `Cn1nccc1C(=O)NC1CCCc2c1cnn2-c1ccccc1F` (stereo not drawn) reads 103% (active); that for `COC(=O)[C@]12C[C@H](CC(=O)NCc3cccc(C(F)(F)F)c3)C(=O)N(Cc3ccc4c(c3)OCO4)C1=C[C@H](COCc1ccccc1)O[C@@H]2C`, -4.92%; that for `COc1ccc(NS(=O)(=O)c2ccc(C(=O)Nc3c(C)n(C)n(-c4ccccc4)c3=O)cc2)cc1`, -0.08%.
The result for `Cc1cccc(N2CCN(C(c3ccccc3)c3nnnn3CC3CCCO3)CC2)c1C` (stereo not drawn) reads -2.6%.
For `CCOC(=O)N1CCN(Cc2nc3cc(NC(C)=O)ccc3n2C)CC1`, the inhibition is -9.27%.
Under `CCOC(=O)C1=C(C(=O)OCC)C2N(Cc3ccc(C#N)cc3)c3ccccc3[C@@]23C[C@@H](C(=O)OC)N(S(=O)(=O)c2ccc(F)cc2)C3=N1` (stereo partly drawn) stands -4.3%.
The result for `Cc1c(C=O)c2ccccc2n1CC(=O)O` reads 12.7% (active); that for `COc1cccc(CNC(=O)[C@H]2CCCN2C(=O)[C@H]2CCCN2C(=O)c2ccc(F)cc2)c1`, -5.33%.
As for `COc1ccccc1-c1ccc([C@@H]2C[C@H]3[C@H](CON3C)CN2S(=O)(=O)c2cc(Cl)cc(Cl)c2)cc1`, the inhibition was -6.77%.
`CCOc1ccc(C(C)=O)cc1COC(=O)c1cnc(Cl)c(Cl)c1`: the inhibition is 13.8% (active).
The result for `O=C(CSc1nnc(-c2ccco2)n1CC1CCCO1)c1ccccc1` (stereo not drawn) reads -2.73%; that for `COc1cc(NC(=O)c2cc([N+](=O)[O-])ccc2Br)ccc1NC(=O)c1ccco1`, 22.4% (active).
As to `CC(C)CNc1cccc2c1S(=O)(=O)N[C@H](CC(C)C)CO2`, the inhibition is -4.83%.
For `O=C(NCc1ccccc1)[C@H]1CCCN1C(=O)[C@H]1CCCN1C(=O)c1cc(F)cc(F)c1`, the inhibition is -0.96%.
Under `Cn1c(N)c(C(=O)COC(=O)c2ccc3ccccc3c2)c(=O)n(C)c1=O` stands -4.21%; under `Nc1ncnc2c1ncn2C1OC(CO)CC1O` (stereo not drawn), 53.3% (active); under `CC(C)C[C@H](NC(=O)CC1CCCC1)C(=O)N1CCC[C@H]1C(=O)NCc1ccccc1`, 1.69%.
For the compound `CC(C)[C@H]1COCCS(=O)(=O)N1Cc1ccccc1-c1cccc2c1sc1ccccc12`, the inhibition is -3.29%.
Under `CC(=O)N1C[C@@H](CO)[C@@H](N(C)C(=O)C(C)(C)C)C[C@H]1c1ccccc1Br` stands -3.56%; under `COC(=O)[C@]12C[C@H](CC(=O)NCc3ccccc3)C(=O)N(CCC3=CCCCC3)C1=C[C@H](C(C)(C)C)O[C@@H]2C`, -4.94%.
Consider `CN[C@H]1C[C@H]2c3[nH]c4c(-c5ccccc5)cccc4c3CCN2C(=O)[C@H]1[C@H](C)O`, for which the inhibition was -8.33%.
The result for `COc1cccc(CC(=O)N2CCN(C(=O)C(=O)c3cccc(C(F)(F)F)c3)CC2)c1` reads 1.16%.
In the case of `C#Cc1ccc(NC(=O)C2(C)CCN2C(=O)Cc2ccc(-c3ccccc3)cc2)cc1` (stereo not drawn), the inhibition was 44.5% (active).
The result for `COC(=O)[C@]12C[C@H](CC(=O)NCc3ccc(OC)c(OC)c3)C(=O)N(Cc3ccccc3)C1=C[C@H](C(C)C)O[C@@H]2C1CC1` reads 3.98%; that for `Clc1c(OCCCn2ccnc2)ccc2ccccc12`, -12.1%; that for `CC(=NNC(N)=O)c1ccc(Cl)c(-n2cccc2)c1`, -8.67%.
Under `COC(=O)N1Cc2ccnnc2CC1c1ccccc1Br` (stereo not drawn) stands 1.18%.
Under `CC1(C(=O)NS(=O)(=O)c2ccccc2)CCN1C(=O)Cc1ccc(-c2ccccc2)cc1` (stereo not drawn) stands 0.25%; under `Nc1nc(NCC(=O)O)nc(N2CCCCCC2)c1[N+](=O)[O-]`, 15.1% (active).
For the compound `Cc1c(Cl)cccc1NC(=O)CSc1ccc(-c2cccnc2)nn1`, the inhibition was 14.3% (active).
Under `Cc1[nH]c2ccccc2c1CC(=O)Nc1ccc(Nc2cccnc2)c(-c2cccc(Cl)c2)c1` stands -2.4%; under `COCCNC(=S)N(C)[C@H]1C[C@H]2c3[nH]c4ccccc4c3CCN2C[C@H]1[C@H](C)O`, -3.71%; under `COC(=O)C1=C(C)N(Cc2ccc(C(F)(F)F)cc2)C(=NCc2ccc(C(F)(F)F)cc2)NC1c1cccc(Cl)c1` (stereo not drawn), -3.2%.
The result for `CC(=O)C1=C(C)N(Cc2ccc(Cl)cc2)C(=S)NC1c1ccc(F)cc1` (stereo not drawn) reads -2.41%; that for `Cc1cc(OC(=O)NCCc2ccc(F)cc2)ccc1F`, -6.58%.
Under `NC(=O)c1ccc(NC(=O)COC(=O)C(Cc2ccccc2)NC(=O)c2ccccc2)cc1` (stereo not drawn) stands 15.4% (active).
For `COc1ccc(CCNc2nc3ccc(C)cc3n3cnnc23)cc1OC`, the inhibition was 18.6% (active).
As for `COC(=O)[C@]12C[C@H](CC(=O)NCCc3ccccc3OC)C(=O)N(Cc3ccccc3)C1=C[C@H](C(C)C)O[C@@H]2C1CC1`, the inhibition is -6.79%.
Take `COC(=O)Cc1nnn2c1[C@H](C)[C@H](c1ccccc1Br)OCC2`: the inhibition was -3.41%.
The result for `COc1ccc(NC(=O)CSc2nc(N)c(-c3ccccc3)c(=O)[nH]2)cc1` reads 1.59%.
The result for `CSc1nc(N)c(C#N)c(-c2ccccc2Cl)c1C#N` reads 13.6% (active); that for `COc1ccc(-c2cc(C(=O)N(C)Cc3ccc(OC)c(OC)c3OC)c3ccccc3n2)cc1OC`, 2.03%; that for `Cc1ccc(N)cc1CN1CCN(c2ncc(Cc3ccccc3)cn2)CC1`, 3.95%.
